In PubChem BioAssay:
Activity calls are given as the source filed them.

Tests used:
[1] = binders of probe aFSTL3 on microarray, primary screen, stem cell growth factor project, biochemical, small-molecule microarray, fluorescence 635/667 (AID 1064); settings: higher = more signal;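 note: measures binding of the biotinylated anti-FSTL3 antibody to printed compounds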
[2] = binders from COS7 lysate, DM2A8 probe, primary screen, torsin A project, cell lysate, small-molecule microarray, fluorescence 635/667 (AID 1065); settings: higher = more signal, COS7 lysate expressing mutant human TOR1A
[3] = binders of probe aFGF2 on microarray, primary screen, stem cell growth factor project, biochemical, small-molecule microarray, fluorescence 635/667 (AID 1067); settings: higher = more signal;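 note: measures binding of biotinylated aFGF2 protein to printed compounds on slides; z-score merges feature fluorescence and signal-to-noise across triplicate slides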
[4] = binders of probe aFGF10 on microarray, primary screen, stem cell growth factor project, biochemical, small-molecule microarray, fluorescence 635/667 (AID 1071); settings: higher = more signal;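 note: score merges 667 nm spot intensity and signal to noise from triplicate slides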
[5] = target: Neurogenic locus notch homolog protein 2 (Homo sapiens) (UniProt Q04721); experiment: Notch2 binders on small-molecule microarrays, primary screen, biochemical, small-molecule microarray, 635 nm fluorescence, stem cell growth factors (AID 1073); settings: Notch2 binding, higher = more signal
Sequence of Neurogenic locus notch homolog protein 2 (Homo sapiens) (Q04721 whole entry, looked up, canonical isoform): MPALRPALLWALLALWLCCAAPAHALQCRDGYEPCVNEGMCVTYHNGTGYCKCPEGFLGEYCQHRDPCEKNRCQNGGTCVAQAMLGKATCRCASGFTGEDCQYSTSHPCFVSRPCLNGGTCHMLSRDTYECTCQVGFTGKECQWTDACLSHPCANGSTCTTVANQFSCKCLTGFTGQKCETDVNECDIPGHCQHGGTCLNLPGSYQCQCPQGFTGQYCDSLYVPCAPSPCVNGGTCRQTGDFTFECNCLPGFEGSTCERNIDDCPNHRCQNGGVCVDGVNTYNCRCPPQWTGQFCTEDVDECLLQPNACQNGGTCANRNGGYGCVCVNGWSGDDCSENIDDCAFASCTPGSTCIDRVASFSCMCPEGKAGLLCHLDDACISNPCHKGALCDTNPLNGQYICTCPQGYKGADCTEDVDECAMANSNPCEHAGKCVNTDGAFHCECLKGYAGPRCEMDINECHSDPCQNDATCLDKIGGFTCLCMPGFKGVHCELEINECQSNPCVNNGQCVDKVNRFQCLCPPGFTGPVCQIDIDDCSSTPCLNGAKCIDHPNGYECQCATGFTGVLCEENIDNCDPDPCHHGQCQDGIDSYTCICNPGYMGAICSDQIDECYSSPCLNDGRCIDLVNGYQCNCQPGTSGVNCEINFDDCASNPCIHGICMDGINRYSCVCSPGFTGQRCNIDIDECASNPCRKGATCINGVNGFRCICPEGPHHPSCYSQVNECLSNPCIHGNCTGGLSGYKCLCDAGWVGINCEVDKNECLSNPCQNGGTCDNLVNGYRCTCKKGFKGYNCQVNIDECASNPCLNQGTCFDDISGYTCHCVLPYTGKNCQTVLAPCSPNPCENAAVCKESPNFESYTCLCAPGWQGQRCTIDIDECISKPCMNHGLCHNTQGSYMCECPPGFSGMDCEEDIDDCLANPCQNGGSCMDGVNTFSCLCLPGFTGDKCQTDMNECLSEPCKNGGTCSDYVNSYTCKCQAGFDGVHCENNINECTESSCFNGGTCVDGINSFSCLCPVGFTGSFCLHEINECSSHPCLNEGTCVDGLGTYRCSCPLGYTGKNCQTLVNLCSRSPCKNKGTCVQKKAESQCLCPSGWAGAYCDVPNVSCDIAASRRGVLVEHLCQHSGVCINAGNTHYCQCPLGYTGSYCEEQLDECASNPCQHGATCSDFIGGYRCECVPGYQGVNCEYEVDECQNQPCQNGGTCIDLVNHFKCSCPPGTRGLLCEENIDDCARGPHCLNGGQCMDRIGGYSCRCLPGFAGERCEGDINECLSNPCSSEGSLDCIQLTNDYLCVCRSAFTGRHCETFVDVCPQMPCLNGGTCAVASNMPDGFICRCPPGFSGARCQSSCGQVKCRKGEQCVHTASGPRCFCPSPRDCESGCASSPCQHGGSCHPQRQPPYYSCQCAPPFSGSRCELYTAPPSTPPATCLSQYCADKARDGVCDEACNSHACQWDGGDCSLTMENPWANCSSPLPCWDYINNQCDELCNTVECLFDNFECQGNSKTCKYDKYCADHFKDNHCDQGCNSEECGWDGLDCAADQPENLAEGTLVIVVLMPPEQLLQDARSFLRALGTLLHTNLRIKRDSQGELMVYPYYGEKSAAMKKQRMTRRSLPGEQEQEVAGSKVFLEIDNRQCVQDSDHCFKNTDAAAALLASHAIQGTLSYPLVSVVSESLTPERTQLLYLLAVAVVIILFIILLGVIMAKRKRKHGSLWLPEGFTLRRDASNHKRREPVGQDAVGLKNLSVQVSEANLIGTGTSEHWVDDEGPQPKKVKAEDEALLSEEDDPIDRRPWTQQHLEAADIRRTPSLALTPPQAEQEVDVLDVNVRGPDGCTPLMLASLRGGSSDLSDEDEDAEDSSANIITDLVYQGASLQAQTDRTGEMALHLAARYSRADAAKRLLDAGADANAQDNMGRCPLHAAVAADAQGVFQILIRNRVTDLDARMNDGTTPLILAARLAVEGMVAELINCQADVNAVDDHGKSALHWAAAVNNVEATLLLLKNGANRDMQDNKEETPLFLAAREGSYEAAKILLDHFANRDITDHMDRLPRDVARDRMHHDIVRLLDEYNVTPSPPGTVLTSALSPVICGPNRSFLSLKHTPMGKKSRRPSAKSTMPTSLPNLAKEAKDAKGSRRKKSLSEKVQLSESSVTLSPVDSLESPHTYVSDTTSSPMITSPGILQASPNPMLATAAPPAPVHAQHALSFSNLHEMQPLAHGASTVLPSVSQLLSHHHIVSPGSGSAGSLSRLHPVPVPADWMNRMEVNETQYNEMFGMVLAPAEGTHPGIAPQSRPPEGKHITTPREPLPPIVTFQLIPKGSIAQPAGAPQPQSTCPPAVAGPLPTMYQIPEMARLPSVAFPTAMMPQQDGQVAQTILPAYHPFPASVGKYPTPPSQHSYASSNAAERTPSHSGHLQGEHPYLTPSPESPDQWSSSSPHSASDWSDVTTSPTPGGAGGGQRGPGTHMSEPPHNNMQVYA

[6] = target: Pro-neuregulin-1, membrane-bound isoform (Homo sapiens) (UniProt Q02297); experiment: NRG1 binders on small-molecule microarrays, primary screen, psychiatric disease protein project, biochemical, small-molecule microarray, fluorescence 635/667 (AID 1075); settings: NRG1 binding, 635 nm fluorescence, higher = more signal;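 note: score combines 667 nm spot fluorescence with signal to noise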
Sequence of Pro-neuregulin-1, membrane-bound isoform (Homo sapiens) (Q02297 whole entry, looked up, the tested form may be a part, canonical isoform): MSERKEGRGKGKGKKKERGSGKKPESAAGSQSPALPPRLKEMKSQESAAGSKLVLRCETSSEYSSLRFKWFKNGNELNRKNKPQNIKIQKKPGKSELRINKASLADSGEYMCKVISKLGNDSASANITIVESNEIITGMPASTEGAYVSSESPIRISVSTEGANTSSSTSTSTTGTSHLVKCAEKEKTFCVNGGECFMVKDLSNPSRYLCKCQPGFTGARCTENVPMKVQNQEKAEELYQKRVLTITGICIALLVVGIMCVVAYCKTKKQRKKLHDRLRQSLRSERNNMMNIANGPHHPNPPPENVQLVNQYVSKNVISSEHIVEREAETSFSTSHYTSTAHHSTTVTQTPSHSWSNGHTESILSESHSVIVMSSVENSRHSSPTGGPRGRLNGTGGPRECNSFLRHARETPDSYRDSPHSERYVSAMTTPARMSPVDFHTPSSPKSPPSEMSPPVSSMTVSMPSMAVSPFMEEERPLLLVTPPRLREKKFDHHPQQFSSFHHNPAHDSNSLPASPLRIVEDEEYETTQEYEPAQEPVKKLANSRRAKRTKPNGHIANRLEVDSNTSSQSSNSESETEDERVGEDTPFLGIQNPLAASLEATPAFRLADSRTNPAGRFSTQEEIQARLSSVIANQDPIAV

[7] = test system: Neuregulin-1 EGF-like domain; experiment: binders of neuregulin-1 EGF-like domain, primary screen, biochemical, small-molecule microarray, 635 nm fluorescence (AID 1081); settings: small-molecule microarray binding, higher = more signal;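 note: binding of the protein to compounds printed on small-molecule microarray slides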
[8] = FRG1 promoter luciferase signal modulators, primary screen, FRG1 inhibition for FSHD, cell-based, C2C12 myotubes, firefly/Renilla luciferase, luminescence (AID 1084); settings: higher = more signal, called active from +8 up or from −8 down
[9] = binders of probe aFST on microarray, primary screen, stem cell growth factor project, biochemical, small-molecule microarray, fluorescence 635/667 (AID 1086); settings: higher = more signal;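 note: score merges 667 nm fluorescence with signal-to-noise of each printed compound spot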
[10] = binders of probe aHhip on microarray, primary screen, stem cell growth factor project, biochemical, small-molecule microarray, fluorescence 635/667 (AID 1087); settings: higher = more signal;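 note: score merges spot fluorescence at 667nm with spot signal to noise ratio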

Row | Compound | composite z-score [1] | composite z-score [2] | composite z-score [3] | composite z-score [4] | composite z-score [5] | composite z-score [6] | composite z-score [7] | z-score [8] | composite z-score [9] | composite z-score [10]
1 | [N-]=[N+]=Nc1ccccc1C[C@]1(C(=O)NCCN2CCOCC2)COC(c2ccc(OCCCO)cc2)=N1 | 0.295 | 1.26 | -0.27 | -0.0786 | 0.722 | 1.55 | 1.39 | 0.706 (inactive) | 0.143 | -0.0994
2 | COc1ccc([Si](C)(C)[C@@H]2[C@@H](CC(=O)N3CCC[C@H]3CO)O[C@]3(C(=O)N(Cc4cccc(N5C(=O)COc6ccccc65)c4)c4ccccc43)[C@H]2C)cc1 | -0.222 | 0.203 | -0.112 | 0.428 | -0.173 | 1.35 | 1.12 | -0.234 (inactive) | 0.824 | 0.103
3 | [N-]=[N+]=Nc1ccccc1C[C@]1(C(=O)O)COC(c2ccc(OCCCO)cc2)=N1 | 0.326 | -1.1 | -0.11 | 0.518 | 0.194 | 0.614 | 1.19 | 5.78 (inactive) | 0.205 | 0.419
4 | CC#CCO[Si](C#Cc1ccccc1)(C(C)C)C(C)C | 0.393 | -0.688 | -0.187 | -0.279 | 1.34 | -0.878 | -0.665 | 0.289 (inactive) | -0.217 | -0.134
5 | O=C1C2C=CC(C(O)c3ccco3)N(Nc3ccccc3F)C2C(=O)N1c1ccccc1 (stereo not given) | -0.111 | -0.501 | 0.134 | 0.458 | 1.02 | 1.32 | 0.894 | 0.793 (inactive) | 0.931 | -0.173
6 | CC(C)N1CC=CC23O[C@@H]4C=CCCOC(=O)C4[C@H]2C(=O)N(CCCO)[C@@H]3C1=O (stereo not given in full) | -0.339 | -0.0962 | -0.12 | -0.458 | -0.693 | -0.491 | 0.059 | -0.395 (inactive) | 0.002 | 0.0505
7 | CC(C)C(CO)N1C(=O)[C@@H]2[C@H]3C(=O)OCC=C[C@H]3OC23C=CCN(c2ccc(Cl)cc2)C(=O)[C@@H]13 (stereo not given in full) | -0.0597 | -0.61 | -0.141 | -0.385 | -0.659 | -0.7 | 0.436 | -0.459 (inactive) | -0.243 | -0.313
8 | COC(=O)c1c(CC[C@@H](CO)NC(=O)N2CCC[C@H]2Cn2cc(C3(O)CCCCC3)nn2)oc(C(C)=O)c1C(=O)OC | -0.522 | 0.831 | -0.142 | 0.439 | 0.495 | 1.11 | 1.19 | -0.199 (inactive) | 0.0512 | -0.201
9 | C=C[C@@H](CO)N(Cc1ccc(OC)cc1)S(=O)(=O)c1ccc(Br)cc1 | -0.142 | 0.368 | -0.13 | 0.332 | -0.185 | 0.0749 | 0.996 | -4.18 (inactive) | -0.446 | -0.134
10 | CCCCCCc1nc(Cc2cc(OC)c(OC)c(OC)c2)cc2c1[Si](C(C)C)(C(C)C)OC2 | -0.288 | -0.117 | -0.0909 | 0.0277 | -0.196 | -0.184 | -0.434 | 1.06 (inactive) | -0.0763 | -0.0427
11 | CCCCCN1CC=CC23O[C@@H]4/C=C\CCC(C)OC(=O)C4[C@H]2C(=O)N(C(CO)C(C)C)[C@@H]3C1=O (stereo not given in full) | -1.2 | -0.456 | -0.245 | -0.246 | -0.406 | 1.21 | 1.38 | -0.23 (inactive) | -0.592 | -0.457
12 | CC[C@@H]1C=C(C(=O)O)[C@H](c2ccc(C#N)cc2)N1S(=O)(=O)c1ccc(C)cc1 | 0.6 | 2.35 | 0.0865 | 1.09 | 0.905 | 1.25 | 1.3 | 0.281 (inactive) | 0.145 | -0.134
13 | CC(C)c1ccc(NN2C(C(O)c3ccc(C#N)cc3)C=CC3C(=O)N(c4ccccc4)C(=O)C32)cc1 (stereo not given) | 0.546 | 0.0853 | 0.105 | 1.15 | 1.72 | 1.87 | 1 | -2.97 (inactive) | 1.8 | -0.0704
14 | CCCCC(CC)C(O)C1C=CC2C(=O)N(c3ccccc3)C(=O)C2N1Nc1ccccc1F (stereo not given) | 0.0758 | 0.39 | 0.151 | 0.972 | 1.54 | -0.144 | 1.21 | 0.39 (inactive) | 0.727 | -0.123
15 | C=CC[C@H](OC(=O)Nc1ccc(SC)cc1)c1ccc(O)c2ccccc12 | 0.0792 | 0.104 | 0.0536 | 0.254 | 1.3 | 1.75 | 1.33 | 7.23 (inactive) | 0.385 | 0.176
16 | O=C1OCCC=C[C@H]2OC34C=CCN(c5ccc6ccccc6c5)C(=O)[C@H]3N(CCCO)C(=O)[C@@H]4C12 (stereo not given in full) | 0.796 | -2.38 | -0.258 | -0.736 | -2.08 | -0.962 | -0.948 | -0.0625 (inactive) | -0.723 | -0.134
